One test has as its target POU1 (OCT1 POU domain) (human, UniProt P14859 260-458). Description: EMSA-SELEX-seq; no BOB1; 20 mM Tris-HCl pH 7.6, 140 mM NaCl, 10% glycerol, 0.5 mM EDTA, 0.05% Triton X-100, 0.1 mg/mL BSA, 0.1 mg/mL poly(dI-dC), 5 mM DTT, room temperature, 20 min; high values mean tight binding. The following applies: protein: recombinant; dsDNA, one strand shown. In a few lines:
(§1)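 After expression in E. coli BL21, tagged POU-domain proteins were purified under denaturing conditions and then renatured. Each binding reaction held 30 ng protein and 300 ng of a PCR-amplified double-stranded random 35-nt library in 20 μL Tris–HCl pH 7.6 binding buffer, with or without 28 ng coactivator protein, for 20 min at RT. Bands holding complexes were cut from native 6% PAGE, eluted and PCR-amplified across four rounds, and the output was Illumina-sequenced. The value given for binding preference is the share, in percent, of sequenced 8-mers fitting a motif pattern.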
A general note: In EMSA bound probe runs differently from free probe, usually more slowly.

In a further test the target is T1, POU2 (OCT2 POU domain) (human, UniProt P09086 175-386).
T1 sequence: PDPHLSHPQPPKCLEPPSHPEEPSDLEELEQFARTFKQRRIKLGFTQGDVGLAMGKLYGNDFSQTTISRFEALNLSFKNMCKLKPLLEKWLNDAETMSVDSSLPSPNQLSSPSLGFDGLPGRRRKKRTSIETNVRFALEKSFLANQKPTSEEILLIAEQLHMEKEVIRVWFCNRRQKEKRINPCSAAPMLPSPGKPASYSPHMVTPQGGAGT
Described as above. As to conditions: protein: recombinant; dsDNA, one strand shown. Put shortly: as §1

Test [1] concerns the target POU1 (OCT1 POU domain);BOB1 (OBF1, OCA-B) (human;human, UniProt P14859;Q16633 260-458;1-256, |). Nature of the test: EMSA-SELEX-seq; with BOB1 (ternary complex band); 20 mM Tris-HCl pH 7.6, 140 mM NaCl, 10% glycerol, 0.5 mM EDTA, 0.05% Triton X-100, 0.1 mg/mL BSA, 0.1 mg/mL poly(dI-dC), 5 mM DTT, room temperature, 20 min; high values mean tight binding. The following applies: protein: recombinant;recombinant; copies: 1;1; dsDNA, one strand shown. Put shortly:
as §1

For test [2], the target named is T2, POU2 (OCT2 POU domain);BOB1 (OBF1, OCA-B) (human;human, UniProt P09086;Q16633 175-386;1-256, |).
T2 sequence 1: T1 sequence
T2 sequence 2: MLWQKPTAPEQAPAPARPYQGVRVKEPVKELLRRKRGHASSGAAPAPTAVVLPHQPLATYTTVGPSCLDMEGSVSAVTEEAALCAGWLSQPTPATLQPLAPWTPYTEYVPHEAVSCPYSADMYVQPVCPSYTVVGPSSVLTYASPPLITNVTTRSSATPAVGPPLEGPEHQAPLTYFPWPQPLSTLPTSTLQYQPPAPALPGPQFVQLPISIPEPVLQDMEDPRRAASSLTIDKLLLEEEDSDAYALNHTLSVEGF
Described as above. As to conditions: protein: recombinant;recombinant; copies: 1;1; dsDNA, one strand shown. In a few lines:
as §1

Chain of POU1 (OCT1 POU domain) (P14859 260-458): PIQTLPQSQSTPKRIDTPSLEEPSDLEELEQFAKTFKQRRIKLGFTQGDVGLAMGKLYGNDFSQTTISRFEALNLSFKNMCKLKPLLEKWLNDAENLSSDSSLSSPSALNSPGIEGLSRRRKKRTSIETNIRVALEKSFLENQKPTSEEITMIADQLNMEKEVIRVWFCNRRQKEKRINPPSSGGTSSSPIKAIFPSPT

Turning to ATGGAAAA, the binding signal with POU1 (OCT1 POU domain) is 0.233 % of ANNNNAAN 8-mers; with POU2 (OCT2 POU domain), 0.162 % of ANNNNAAN 8-mers; in test [1], 0.289 % of ANNNNAAN 8-mers; in test [2], 0.147 % of ANNNNAAN 8-mers.

As for ATAAAAAA, the binding signal is 0.0995 % of ANNNNAAN 8-mers with POU1 (OCT1 POU domain), 0.1 % of ANNNNAAN 8-mers with POU2 (OCT2 POU domain), 0.0823 % of ANNNNAAN 8-mers in test [1] and 0.0801 % of ANNNNAAN 8-mers in test [2].

Take AGGAAAAC: the binding signal with POU1 (OCT1 POU domain) is 0.0591 % of ANNNNAAN 8-mers; with POU2 (OCT2 POU domain), 0.0552 % of ANNNNAAN 8-mers; in test [1] it was 0.0839 % of ANNNNAAN 8-mers; in test [2], 0.0636 % of ANNNNAAN 8-mers.

Take ATTGTAAT: the binding signal with POU1 (OCT1 POU domain) was 0.312 % of ANNNNAAN 8-mers; with POU2 (OCT2 POU domain), 0.357 % of ANNNNAAN 8-mers; in test [1], 0.116 % of ANNNNAAN 8-mers; in test [2], 0.137 % of ANNNNAAN 8-mers.

ACCGTAAT: the binding signal with POU1 (OCT1 POU domain) is 0.0454 % of ANNNNAAN 8-mers; with POU2 (OCT2 POU domain), 0.0529 % of ANNNNAAN 8-mers; in test [1], 0.0332 % of ANNNNAAN 8-mers; in test [2], 0.0495 % of ANNNNAAN 8-mers.

In the case of ATACGAAT, the binding signal with POU1 (OCT1 POU domain) was 0.0908 % of ANNNNAAN 8-mers; in the test with POU2 (OCT2 POU domain), 0.101 % of ANNNNAAN 8-mers; in test [1], 0.0687 % of ANNNNAAN 8-mers; in test [2], 0.0759 % of ANNNNAAN 8-mers.

ATTGAAAT: the binding signal with POU1 (OCT1 POU domain) was 0.257 % of ANNNNAAN 8-mers; in the test with POU2 (OCT2 POU domain), 0.29 % of ANNNNAAN 8-mers; in test [1] it was 0.189 % of ANNNNAAN 8-mers; in test [2] it was 0.137 % of ANNNNAAN 8-mers.

Take ATTGAAAC: the binding signal with POU1 (OCT1 POU domain) was 0.0431 % of ANNNNAAN 8-mers; in the test with POU2 (OCT2 POU domain), 0.0322 % of ANNNNAAN 8-mers; in test [1] it was 0.0406 % of ANNNNAAN 8-mers; in test [2], 0.0396 % of ANNNNAAN 8-mers.

With ATACAAAG, the binding signal with POU1 (OCT1 POU domain) was 0.0984 % of ANNNNAAN 8-mers; with POU2 (OCT2 POU domain) it was 0.0938 % of ANNNNAAN 8-mers; in test [1] it was 0.139 % of ANNNNAAN 8-mers; in test [2], 0.09 % of ANNNNAAN 8-mers.

Regarding ACTACAAC, the binding signal is 0.0122 % of ANNNNAAN 8-mers with POU1 (OCT1 POU domain), 0.0196 % of ANNNNAAN 8-mers with POU2 (OCT2 POU domain), 0.0164 % of ANNNNAAN 8-mers in test [1] and 0.0173 % of ANNNNAAN 8-mers in test [2].

With AGACAAAC, the binding signal in the test with POU1 (OCT1 POU domain) is 0.0313 % of ANNNNAAN 8-mers; in the test with POU2 (OCT2 POU domain), 0.0265 % of ANNNNAAN 8-mers; in test [1], 0.0414 % of ANNNNAAN 8-mers; in test [2], 0.0322 % of ANNNNAAN 8-mers.

For ACCTAAAT, the binding signal is 0.0393 % of ANNNNAAN 8-mers in the test with POU1 (OCT1 POU domain), 0.0489 % of ANNNNAAN 8-mers in the test with POU2 (OCT2 POU domain), 0.0386 % of ANNNNAAN 8-mers in test [1] and 0.0421 % of ANNNNAAN 8-mers in test [2].

Regarding AGTAAAAA, the binding signal with POU1 (OCT1 POU domain) is 0.0911 % of ANNNNAAN 8-mers; in the test with POU2 (OCT2 POU domain), 0.0679 % of ANNNNAAN 8-mers; in test [1], 0.103 % of ANNNNAAN 8-mers; in test [2] it was 0.0578 % of ANNNNAAN 8-mers.

On to ACCAAAAA, for which the binding signal with POU1 (OCT1 POU domain) is 0.0336 % of ANNNNAAN 8-mers; with POU2 (OCT2 POU domain) it was 0.0328 % of ANNNNAAN 8-mers; in test [1] it was 0.0425 % of ANNNNAAN 8-mers; in test [2] it was 0.0256 % of ANNNNAAN 8-mers.

Consider AAATGAAA, for which the binding signal with POU1 (OCT1 POU domain) was 0.15 % of ANNNNAAN 8-mers; with POU2 (OCT2 POU domain), 0.133 % of ANNNNAAN 8-mers; in test [1] it was 0.21 % of ANNNNAAN 8-mers; in test [2], 0.147 % of ANNNNAAN 8-mers.

With AGTTTAAC, the binding signal with POU1 (OCT1 POU domain) is 0.04 % of ANNNNAAN 8-mers; with POU2 (OCT2 POU domain), 0.0449 % of ANNNNAAN 8-mers; in test [1], 0.0375 % of ANNNNAAN 8-mers; in test [2], 0.033 % of ANNNNAAN 8-mers.

As for ATAACAAC, the binding signal with POU1 (OCT1 POU domain) is 0.0252 % of ANNNNAAN 8-mers; in the test with POU2 (OCT2 POU domain) it was 0.0391 % of ANNNNAAN 8-mers; in test [1], 0.0222 % of ANNNNAAN 8-mers; in test [2], 0.0347 % of ANNNNAAN 8-mers.

Consider ACATAAAA, for which the binding signal was 0.103 % of ANNNNAAN 8-mers in the test with POU1 (OCT1 POU domain), 0.114 % of ANNNNAAN 8-mers with POU2 (OCT2 POU domain), 0.073 % of ANNNNAAN 8-mers in test [1] and 0.0925 % of ANNNNAAN 8-mers in test [2].

AAGGAAAA: the binding signal in the test with POU1 (OCT1 POU domain) is 0.113 % of ANNNNAAN 8-mers; with POU2 (OCT2 POU domain), 0.0955 % of ANNNNAAN 8-mers; in test [1] it was 0.17 % of ANNNNAAN 8-mers; in test [2], 0.0999 % of ANNNNAAN 8-mers.

On to AGTCAAAA, for which the binding signal was 0.164 % of ANNNNAAN 8-mers in the test with POU1 (OCT1 POU domain), 0.117 % of ANNNNAAN 8-mers with POU2 (OCT2 POU domain), 0.265 % of ANNNNAAN 8-mers in test [1] and 0.115 % of ANNNNAAN 8-mers in test [2].

As to AATATAAT, the binding signal was 0.213 % of ANNNNAAN 8-mers with POU1 (OCT1 POU domain), 0.286 % of ANNNNAAN 8-mers with POU2 (OCT2 POU domain), 0.137 % of ANNNNAAN 8-mers in test [1] and 0.133 % of ANNNNAAN 8-mers in test [2].

As for AAATAAAG, the binding signal in the test with POU1 (OCT1 POU domain) is 0.156 % of ANNNNAAN 8-mers; in the test with POU2 (OCT2 POU domain) it was 0.151 % of ANNNNAAN 8-mers; in test [1], 0.168 % of ANNNNAAN 8-mers; in test [2] it was 0.171 % of ANNNNAAN 8-mers.

Turning to AGCTCAAG, the binding signal in the test with POU1 (OCT1 POU domain) is 0.0183 % of ANNNNAAN 8-mers; with POU2 (OCT2 POU domain), 0.0173 % of ANNNNAAN 8-mers; in test [1], 0.0187 % of ANNNNAAN 8-mers; in test [2], 0.0206 % of ANNNNAAN 8-mers.

With ACAGGAAG, the binding signal was 0.0343 % of ANNNNAAN 8-mers with POU1 (OCT1 POU domain), 0.038 % of ANNNNAAN 8-mers with POU2 (OCT2 POU domain), 0.0332 % of ANNNNAAN 8-mers in test [1] and 0.0396 % of ANNNNAAN 8-mers in test [2].

As to ATCGTAAT, the binding signal with POU1 (OCT1 POU domain) is 0.085 % of ANNNNAAN 8-mers; in the test with POU2 (OCT2 POU domain) it was 0.108 % of ANNNNAAN 8-mers; in test [1], 0.0679 % of ANNNNAAN 8-mers; in test [2] it was 0.0768 % of ANNNNAAN 8-mers.

Regarding ATTTCAAA, the binding signal is 0.0866 % of ANNNNAAN 8-mers with POU1 (OCT1 POU domain), 0.0852 % of ANNNNAAN 8-mers with POU2 (OCT2 POU domain), 0.103 % of ANNNNAAN 8-mers in test [1] and 0.0751 % of ANNNNAAN 8-mers in test [2].

On to ACCGGAAC, for which the binding signal is 0.0137 % of ANNNNAAN 8-mers in the test with POU1 (OCT1 POU domain), 0.0138 % of ANNNNAAN 8-mers with POU2 (OCT2 POU domain), 0.0133 % of ANNNNAAN 8-mers in test [1] and 0.0124 % of ANNNNAAN 8-mers in test [2].

Consider AAAACAAG, for which the binding signal was 0.0641 % of ANNNNAAN 8-mers with POU1 (OCT1 POU domain), 0.0432 % of ANNNNAAN 8-mers with POU2 (OCT2 POU domain), 0.087 % of ANNNNAAN 8-mers in test [1] and 0.0751 % of ANNNNAAN 8-mers in test [2].

With ATTTTAAC, the binding signal with POU1 (OCT1 POU domain) is 0.0812 % of ANNNNAAN 8-mers; in the test with POU2 (OCT2 POU domain) it was 0.0921 % of ANNNNAAN 8-mers; in test [1], 0.0652 % of ANNNNAAN 8-mers; in test [2], 0.0652 % of ANNNNAAN 8-mers.
